Test results reported in PubChem BioAssay (Tox21).
Inconclusive results are not listed. Some structures have more than one record in an assay (separate samples or runs), and their calls can disagree. Calls of active or inactive are those of the source. Unless noted, the call rests on the fitted dose curve; in most records, active means well fitted curve in the direction sought with a large enough effect in the repeat runs; inconclusive means weak or mixed curves; inactive means no such curve, though single readings can be large; an effect the other way counts as inactive or inconclusive.

Assays:
[1] = qHTS assay to identify small molecule agonists of the estrogen receptor beta (ER-beta) signaling pathway - cell viability counter screen (AID 1259380); further: nearly all actives have a fitted effect of over 30% in size; further: potency means the concentration at half of the fitted maximal effect
Procedure, shortened: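 Compounds dissolved in DMSO were pin-transferred onto ER-beta-UAS-bla HEK293T cells that had settled 6 hr, and exposure ran 16 hr at 37C. Following the reporter read, CellTiter-Glo luminescence after 30 min at room temperature indicated cytotoxicity.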

[2] = qHTS assay to identify small molecule antagonists of the estrogen receptor beta (ER-beta) signaling pathway - cell viability counter screen (AID 1259382);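 further: HEK293T cells carrying ER-beta-UAS-bla reporter stimulated with estradiol; series mostly up to about 92 µM; nearly all actives have a fitted effect of over 55% in size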
Procedure, shortened: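 CellTiter-Glo ATP luminescence measured after the LiveBLAzer read in the same wells; ER-beta-UAS-bla HEK293T cells, 16 hr compound treatment with 1nM 17-beta-estradiol agonist at 37C, 5% CO2.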

[3] = target: Estrogen receptor (Homo sapiens) (UniProt P03372); test: qHTS assay to identify small molecule agonists of the estrogen receptor alpha (ER-alpha) signaling pathway in the presence of an antagonist (AID 1259383; calls by dose curve; further: nearly all actives have a fitted effect of over 15% in size; further: potency means the concentration at half of the fitted maximal effect; on activation: top concentration of the series differs between compounds)
Sequence of Estrogen receptor (Homo sapiens) (P03372 whole entry, looked up): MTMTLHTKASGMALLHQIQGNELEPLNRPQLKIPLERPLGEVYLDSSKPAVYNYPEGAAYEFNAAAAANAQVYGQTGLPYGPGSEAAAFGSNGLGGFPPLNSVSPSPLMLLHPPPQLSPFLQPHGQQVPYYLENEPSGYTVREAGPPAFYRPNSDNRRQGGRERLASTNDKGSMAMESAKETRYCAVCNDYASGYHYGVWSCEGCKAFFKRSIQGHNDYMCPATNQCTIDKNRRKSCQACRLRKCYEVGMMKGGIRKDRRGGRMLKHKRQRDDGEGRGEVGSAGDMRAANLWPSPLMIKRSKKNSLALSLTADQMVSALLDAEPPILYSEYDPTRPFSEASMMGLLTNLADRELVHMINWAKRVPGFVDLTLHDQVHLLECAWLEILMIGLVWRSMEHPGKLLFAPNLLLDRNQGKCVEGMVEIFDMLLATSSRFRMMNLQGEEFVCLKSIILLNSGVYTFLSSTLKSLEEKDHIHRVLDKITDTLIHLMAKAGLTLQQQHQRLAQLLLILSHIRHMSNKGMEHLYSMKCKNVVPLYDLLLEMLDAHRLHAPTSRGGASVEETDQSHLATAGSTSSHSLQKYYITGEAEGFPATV
Procedure, shortened: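 Luminescent ERE-luciferase reporter, VM7Luc4E2 cells (endogenous ER-alpha); 10.0nM ICI-182,780 final; 15-point compound titration; 22hr at 37C; ONE-Glo, 30min RT.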

[4] = qHTS assay to identify small molecule agonists or antagonists of the thyroid stimulating hormone receptor (TSHR) signaling pathway - wild type cell line counter screen (AID 1259384; calls by dose curve)
Procedure, shortened: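 Counter screen in untransfected Hek293: compounds (15-point titration, triplicate) plus phosphodiesterase inhibitor Ro20-1724 added after 18 h plating; 30 min RT. Intracellular cAMP via competitive d2/cryptate immunoassay, 1 h incubation.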

[5] = target: Thyrotropin receptor (Homo sapiens) (UniProt P16473); test: qHTS assay to identify small molecule antagonists of the thyroid stimulating hormone receptor (TSHR) signaling pathway (AID 1259385; calls by dose curve; further: nearly all actives have a fitted effect of over 20% in size)
Sequence of Thyrotropin receptor (Homo sapiens) (P16473 whole entry, looked up): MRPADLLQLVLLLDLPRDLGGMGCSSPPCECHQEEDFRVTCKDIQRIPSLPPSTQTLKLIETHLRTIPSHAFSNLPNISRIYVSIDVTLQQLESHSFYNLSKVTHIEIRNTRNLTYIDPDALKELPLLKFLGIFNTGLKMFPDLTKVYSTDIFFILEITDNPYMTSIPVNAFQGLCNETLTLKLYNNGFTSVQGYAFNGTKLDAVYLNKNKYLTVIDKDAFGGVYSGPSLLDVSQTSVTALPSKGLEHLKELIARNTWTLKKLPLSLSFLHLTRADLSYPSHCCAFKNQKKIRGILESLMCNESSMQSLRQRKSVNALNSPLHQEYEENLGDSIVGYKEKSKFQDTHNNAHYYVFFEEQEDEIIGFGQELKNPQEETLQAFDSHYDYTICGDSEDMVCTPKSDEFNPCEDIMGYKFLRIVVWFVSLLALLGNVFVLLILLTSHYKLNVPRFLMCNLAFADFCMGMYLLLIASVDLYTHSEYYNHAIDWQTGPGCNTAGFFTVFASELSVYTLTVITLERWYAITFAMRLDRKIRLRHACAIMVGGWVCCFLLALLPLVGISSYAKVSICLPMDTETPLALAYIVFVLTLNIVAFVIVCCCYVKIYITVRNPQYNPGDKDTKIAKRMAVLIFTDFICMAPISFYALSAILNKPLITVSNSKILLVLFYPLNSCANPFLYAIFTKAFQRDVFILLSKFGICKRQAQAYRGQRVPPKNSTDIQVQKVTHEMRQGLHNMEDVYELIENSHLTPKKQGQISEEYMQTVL
Procedure, shortened: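 Antagonist mode: compound-treated TSHR-expressing HEK293 cells were stimulated with 1.5 ng/mL TSH (final) in presence of Ro20-1724 for 30 min at RT. HTRF cAMP detection after 1 h; each compound tested at 15 concentrations, triplicate.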

[6] = qHTS assay to identify small molecule agonists of the estrogen receptor alpha (ER-alpha) signaling pathway in the presence of an antagonist - cell viability counter screen (AID 1259386);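 further: series mostly up to about 92 µM; cells exposed to compounds for 22 h at 37 °C before the viability read; nearly all actives have a fitted effect of over 30% in size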
Procedure, shortened: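 Using estrogen-depleted VM7Luc4E2 cells, the 15-concentration compound series was applied together with 10.0nM ICI-182,780 and incubated 22hr at 37C/5% CO2. Cell viability was then scored by CellTiter-Fluor.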

[7] = target: Progesterone receptor (Homo sapiens) (UniProt P06401); test: qHTS assay to identify small molecule agonists of the progesterone receptor (PR) signaling pathway (AID 1346784; calls by dose curve; further: nearly all actives have a fitted effect of over 30% in size; further: potency means the concentration at half of the fitted maximal effect)
Sequence of Progesterone receptor (Homo sapiens) (P06401 whole entry, looked up): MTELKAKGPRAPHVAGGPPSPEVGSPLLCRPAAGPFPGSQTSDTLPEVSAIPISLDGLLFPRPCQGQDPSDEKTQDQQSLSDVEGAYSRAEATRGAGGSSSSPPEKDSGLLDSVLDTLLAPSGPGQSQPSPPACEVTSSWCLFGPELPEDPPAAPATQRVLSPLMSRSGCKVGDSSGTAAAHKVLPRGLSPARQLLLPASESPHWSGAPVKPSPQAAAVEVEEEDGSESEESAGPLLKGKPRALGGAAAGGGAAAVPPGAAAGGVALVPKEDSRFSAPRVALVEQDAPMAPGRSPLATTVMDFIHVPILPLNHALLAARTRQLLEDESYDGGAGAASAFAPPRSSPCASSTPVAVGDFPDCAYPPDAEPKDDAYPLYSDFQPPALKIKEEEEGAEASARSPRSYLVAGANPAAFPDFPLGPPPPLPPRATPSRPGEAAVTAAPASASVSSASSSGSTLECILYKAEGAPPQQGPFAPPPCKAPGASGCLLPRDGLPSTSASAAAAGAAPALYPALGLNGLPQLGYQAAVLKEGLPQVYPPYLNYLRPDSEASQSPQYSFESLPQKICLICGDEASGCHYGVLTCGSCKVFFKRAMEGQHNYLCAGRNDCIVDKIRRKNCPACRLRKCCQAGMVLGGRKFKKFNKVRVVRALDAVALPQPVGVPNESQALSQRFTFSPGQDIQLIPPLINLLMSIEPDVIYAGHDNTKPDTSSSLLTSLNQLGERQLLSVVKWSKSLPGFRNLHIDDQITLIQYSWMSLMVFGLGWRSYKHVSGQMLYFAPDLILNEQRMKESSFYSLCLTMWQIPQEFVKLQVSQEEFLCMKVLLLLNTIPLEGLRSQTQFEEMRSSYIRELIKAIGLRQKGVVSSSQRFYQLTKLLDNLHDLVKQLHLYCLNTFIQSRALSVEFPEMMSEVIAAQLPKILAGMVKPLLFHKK
Procedure, shortened: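 Beta-lactamase reporter read-out: after 16 hr compound treatment at 37C and a further 2 hr at room temperature with LiveBLAzer B/G FRET substrate, fluorescence was measured in PR-UAS-bla HEK 293T cells grown in 2% charcoal-stripped serum.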

[8] = target: Progesterone receptor (Homo sapiens) (UniProt P06401); test: qHTS assay to identify small molecule antagonists of the progesterone receptor (PR) signaling pathway (AID 1346795; active means well fitted inhibition curve with a large enough effect in the signal ratio in the repeat runs, not every such curve was filed as active; the % refers to the signal ratio; further: potency means the concentration at half of the fitted maximal effect)
Procedure, shortened: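 Read-out is fluorescence from the LiveBLAzer B/G FRET substrate, cleaved by a UAS-controlled beta-lactamase in PR-UAS-bla HEK293T cells after 16 hr exposure to compound plus 1 nM promegestone (final), followed by 2 hr at room temperature.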

[9] = qHTS assay to identify small molecule antagonists of the progesterone receptor (PR) signaling pathway - cell viability counter screen (AID 1346798);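 further: HEK293T PR-UAS-bla cells stimulated with the agonist R5020; series mostly up to about 92 µM; nearly all actives have a fitted effect of over 50% in size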
Procedure, shortened: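 HEK293T PR-UAS-bla, 2% charcoal-stripped FBS; 4 hr pre-plate; cpd + R5020, 16 h 37C; LiveBLAzer read first; then CellTiter-Glo 30 min RT, luminescence.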

[10] = qHTS assay to identify small molecule agonists of the progesterone receptor (PR) signaling pathway - cell viability counter screen (AID 1346799; calls by dose curve; further: nearly all actives have a fitted effect of over 45% in size)
Procedure, shortened: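 Luminescence from CellTiter-Glo, added after the beta-lactamase FRET read in the same wells, gave cytotoxicity in PR-UAS-bla HEK293T cells treated with compounds for 16 hr at 37C.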

[11] = qHTS assay to identify small molecule antagonists of the TGF-beta/Smad signaling pathway - cell viability counter screen (AID 1346824); further: nearly all actives have a fitted effect of over 50% in size
Procedure, shortened: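 Cytotoxicity counter-screen run in the same wells as the beta-lactamase Smad reporter read: CellTiter-Glo luminescence after 30 min at room temperature. HEK 293T SBE-bla cells had 5 hr compound exposure at 37 C with TGF-beta1 (0.25 ng/mL stock).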

[12] = qHTS assay to identify small molecule agonists of the TGF-beta/Smad signaling pathway - cell viability counter screen (AID 1346829); further: top concentration of the series differs between compounds; nearly all actives have a fitted effect of over 45% in size
Procedure, shortened: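 Same-well cytotoxicity: CellTiter-Glo added after the 2 hr room-temperature beta-lactamase substrate step, luminescence measured 30 min later; cells had 5 hr of compound at 37 C.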

[13] = qHTS assay to identify small molecule agonists of the TGF-beta/Smad signaling pathway (AID 1346859; active means well fitted activation curve with a large enough effect in the signal ratio in the repeat runs, not every such curve was filed as active; the % refers to the signal ratio; further: series mostly up to about 77 µM)
Procedure, shortened: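 SBE-bla HEK 293T, 4,000 cells/well, plated o/n; cpd in DMSO, 5 hr, 37 C/5% CO2; B/G FRET substrate 2 hr RT; ex 405, em 460/530 nm.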

[14] = target: Thyrotropin-releasing hormone receptor (Homo sapiens) (UniProt P34981); test: qHTS assay to identify small molecule antagonists of the thyrotropin-releasing hormone receptor (TRHR) signaling pathway (AID 1346877; active means well fitted inhibition curve with a large enough effect in the repeat runs, not every such curve was filed as active; further: series mostly up to about 51 µM)
Sequence of Thyrotropin-releasing hormone receptor (Homo sapiens) (P34981 whole entry, looked up): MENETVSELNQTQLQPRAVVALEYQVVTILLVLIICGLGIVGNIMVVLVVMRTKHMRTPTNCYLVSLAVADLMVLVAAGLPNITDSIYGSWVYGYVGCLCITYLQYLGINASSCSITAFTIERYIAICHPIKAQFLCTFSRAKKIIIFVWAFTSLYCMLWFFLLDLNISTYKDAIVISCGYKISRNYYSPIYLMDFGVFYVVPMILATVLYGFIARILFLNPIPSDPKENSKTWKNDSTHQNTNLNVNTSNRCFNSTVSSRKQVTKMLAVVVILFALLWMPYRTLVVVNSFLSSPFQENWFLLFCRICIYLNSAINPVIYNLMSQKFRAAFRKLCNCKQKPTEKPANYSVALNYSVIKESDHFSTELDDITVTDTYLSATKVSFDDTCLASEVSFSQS
Procedure, shortened: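 Calcium signal in dye-loaded TRHR/HEK293 cells; compounds added 5 min before TRH (1 nM final); fluorescence monitored 3 min at 1 s steps.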

[15] = target: Thyrotropin-releasing hormone receptor (Homo sapiens) (UniProt P34981); test: qHTS assay to identify small molecule agonists of the thyrotropin-releasing hormone receptor (TRHR) signaling pathway (AID 1346891; calls by dose curve; further: series mostly up to about 58 µM)
Procedure, shortened: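 Intracellular calcium rise, read as fluorescence every second for 3 min, served as the agonist signal in dye-loaded HEK293 cells expressing TRHR; each compound ran at 15 concentrations in triplicate.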

[16] = Human pregnane X receptor (PXR) small molecule agonists, qHTS cell viability counter screen (AID 1346977); further: nearly all actives have a fitted effect of over 50% in size; further: potency means the concentration at half of the fitted maximal effect
Procedure, shortened: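 PXR-Luc HepG2, 2,000 cells/well, 5% charcoal-stripped FBS; 5hr settle; cpd 24hr, 37C/5% CO2; CellTiter-Fluor at 23hr, read 1hr later (fluorescence).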

[17] = Caspase-3/7 induction in HepG2 cells by small molecules, qHTS assay (AID 1346978); further: nearly all actives have a fitted effect of over 15% in size
Procedure, shortened: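 Caspase-3/7 induction was measured by Caspase-Glo 3/7 luminescence (30 min, room temperature) after a 17 hr compound exposure of wild-type HepG2 cells seeded at 2,000 per well and pre-incubated 5 hr.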

[18] = Caspase-3/7 induction in CHO-K1 cells by small molecules, qHTS cell viability counter screen (AID 1346979); further: nearly all actives have a fitted effect of over 35% in size; further: potency means the concentration at half of the fitted maximal effect
Procedure, shortened: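 Cells (CHO-K1, wild type) are plated at 1,500 per well and incubated 5hr. Test compounds in DMSO are then pinned in, followed by 16hr at 37C and 5% CO2. Viability is read by CellTiter-Fluor fluorescence after 1hr.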

[19] = Caspase-3/7 induction in CHO-K1 cells by small molecules, qHTS assay (AID 1346980); further: nearly all actives have a fitted effect of over 15% in size
Procedure, shortened: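 Luminescent Caspase-Glo 3/7 read (30min, room temperature) quantified apoptosis induction. Cells were wild-type CHO-K1, treated with compound for 17hr at 37 C and 5% CO2.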

[20] = target: Androgen receptor (Homo sapiens) (UniProt P10275); test: qHTS assay to identify small molecule agonists of the androgen receptor (AR) signaling pathway in the presence of an antagonist (AID 1259381; calls by dose curve; further: nearly all actives have a fitted effect of over 15% in size)
Sequence of Androgen receptor (Homo sapiens) (P10275 whole entry, looked up): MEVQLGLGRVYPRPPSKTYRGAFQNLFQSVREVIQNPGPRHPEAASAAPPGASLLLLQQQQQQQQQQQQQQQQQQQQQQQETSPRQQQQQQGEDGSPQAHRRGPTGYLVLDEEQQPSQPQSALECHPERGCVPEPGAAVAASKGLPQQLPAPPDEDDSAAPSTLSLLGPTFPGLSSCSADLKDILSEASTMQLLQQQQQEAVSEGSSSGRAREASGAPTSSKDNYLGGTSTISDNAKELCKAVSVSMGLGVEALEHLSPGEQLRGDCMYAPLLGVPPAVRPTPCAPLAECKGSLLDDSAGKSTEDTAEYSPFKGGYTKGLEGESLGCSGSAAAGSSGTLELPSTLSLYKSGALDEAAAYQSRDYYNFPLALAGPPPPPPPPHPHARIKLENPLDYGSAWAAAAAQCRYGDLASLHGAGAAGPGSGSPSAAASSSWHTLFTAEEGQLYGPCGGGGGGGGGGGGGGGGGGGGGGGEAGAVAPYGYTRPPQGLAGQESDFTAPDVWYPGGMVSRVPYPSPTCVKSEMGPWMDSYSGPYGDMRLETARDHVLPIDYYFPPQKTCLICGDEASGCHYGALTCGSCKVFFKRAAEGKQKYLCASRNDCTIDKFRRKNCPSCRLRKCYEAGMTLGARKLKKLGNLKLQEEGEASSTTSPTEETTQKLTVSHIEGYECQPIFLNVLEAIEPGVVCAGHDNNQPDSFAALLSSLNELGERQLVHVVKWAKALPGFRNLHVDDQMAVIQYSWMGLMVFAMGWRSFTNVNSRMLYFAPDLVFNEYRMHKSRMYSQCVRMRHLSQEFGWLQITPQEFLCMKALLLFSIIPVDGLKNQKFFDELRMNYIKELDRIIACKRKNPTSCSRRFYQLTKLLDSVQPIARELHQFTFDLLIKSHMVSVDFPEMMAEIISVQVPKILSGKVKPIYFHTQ
Procedure, shortened: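 Plated MDA-kb2 cells (3,000/well) were pre-incubated 5hr, given nilutamide (3.0uM final) or buffer, then dosed with compounds in DMSO at 15 concentrations. Luciferase activity was quantified by luminescence after 16hr at 37C.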
On the % scale 0 is the no-effect control and ±100 the full control effect.

CC(=O)OCC(=O)[C@@]12N=C(C)O[C@@H]1C[C@H]1[C@@H]3CCC4=CC(=O)C=C[C@]4(C)[C@H]3[C@@H](O)C[C@@]12C
active: Potency [7] 686 nM
inactive: Potency [1] | Potency [2] | Potency [3] | outcome [4] | Potency [5] | Potency [6] | Potency [8] | Potency [9] | Potency [10] | Potency [11] | Potency [12] | outcome [13] | Potency [14] | outcome [15] | Potency [16] | Potency [17] | Potency [18] | outcome [19]

Cc1cnc(C(=O)NCCc2ccc(S(=O)(=O)NC(=O)NC3CCCCC3)cc2)cn1
inactive: Potency [1] | Potency [2] | Potency [3] | outcome [4] | Potency [5] | Potency [6] | Potency [7] | Potency [8] | Potency [9] | Potency [10] | Potency [12] | outcome [13] | Potency [16] | Potency [17] | Potency [18] | outcome [19]

CCCCCCCCCCCCOCCO
inactive: Potency [1] | Potency [20] | Potency [2] | outcome [4] | Potency [5] | Potency [6] | Potency [7] | Potency [10] | Potency [12] | Potency [14] | outcome [15] | Potency [16] | Potency [17] | outcome [19]

O=c1[nH]c(=O)n([C@H]2C[C@H](O)[C@@H](CO)O2)cc1Br
inactive: Potency [1] | Potency [2] | Potency [3] | outcome [4] | Potency [5] | Potency [6] | Potency [7] | Potency [8] | Potency [9] | Potency [10] | Potency [11] | Potency [12] | outcome [13] | Potency [14] | outcome [15] | Potency [16] | Potency [18] | outcome [19]

c1ccc2c(c1)ccc1ccccc12
inactive: Potency [1] | Potency [20] | Potency [2] | Potency [3] | outcome [4] | Potency [6] | Potency [7] | Potency [8] | Potency [9] | Potency [10] | Potency [11] | Potency [12] | outcome [13] | Potency [14] | outcome [15] | Potency [16] | Potency [18] | outcome [19]

Fc1ccc(Br)cc1
61.8 µM (active) and inactive: Potency [3]
inactive: Potency [1] | Potency [2] | outcome [4] | Potency [5] | Potency [6] | Potency [7] | Potency [8] | Potency [9] | Potency [10] | Potency [11] | Potency [12] | outcome [13] | Potency [14] | outcome [15] | Potency [16] | Potency [17] | Potency [18] | outcome [19]

NNc1nncc2ccccc12
active: Potency [1] 21.7 µM | Potency [8] 61.1 µM | Potency [16] 48.6 µM | Potency [18] 43.3 µM
inactive: activity change, negative = cytotoxicity [1] -0.605% [at 19 µM] | Potency [2] | outcome [4] | Potency [5] | activity change, negative = cytotoxicity [6] -0.882% [at 19 µM] | Potency [7] | activity change, negative = inhibition [8] 9.77% [at 18.9 µM] | activity change, negative = cytotoxicity [9] -14.1% [at 18.9 µM] | activity change, negative = cytotoxicity [10] -14.8% [at 19 µM] | Potency [12] | outcome [13] | activity change, negative = cytotoxicity [16] 6.87% [at 19 µM] | activity change, negative = cytotoxicity [18] -0.255% [at 19 µM] | outcome [19]

O=C(O)CC(C(=O)O)C(CC(=O)O)C(=O)O (stereo unspecified)
inactive: Potency [1] | Potency [2] | Potency [3] | outcome [4] | Potency [5] | Potency [6] | Potency [7] | Potency [8] | Potency [9] | Potency [10] | Potency [12] | outcome [13] | Potency [16] | Potency [17] | Potency [18] | outcome [19]

OCCOCCOCCO
inactive: Potency [1] | Potency [20] | Potency [2] | Potency [3] | outcome [4] | Potency [6] | Potency [7] | Potency [8] | Potency [9] | Potency [10] | Potency [11] | Potency [12] | outcome [13] | Potency [14] | outcome [15] | Potency [16] | Potency [18] | outcome [19]

CC(=O)Nc1cccc(O)c1
inactive: Potency [1] | Potency [2] | Potency [3] | outcome [4] | Potency [5] | Potency [6] | Potency [8] | Potency [9] | Potency [10] | Potency [12] | outcome [13] | Potency [16] | Potency [18] | outcome [19]
24.2 µM (active) and inactive: Potency [7]

Cc1ccc(S(N)(=O)=O)cc1
inactive: Potency [1] | Potency [2] | outcome [4] | Potency [5] | Potency [6] | Potency [7] | Potency [8] | Potency [9] | Potency [10] | Potency [11] | Potency [12] | outcome [13] | Potency [14] | outcome [15] | Potency [16] | Potency [17] | Potency [18] | outcome [19]

OC[C@H]1O[C@@](CO)(O[C@H]2O[C@H](CO)[C@@H](O)[C@H](O)[C@H]2O)[C@@H](O)[C@@H]1O
inactive: Potency [1] | Potency [2] | Potency [3] | Potency [6] | Potency [7] | Potency [8] | Potency [9] | Potency [10] | Potency [11] | Potency [12] | outcome [13] | Potency [14] | outcome [15] | Potency [16] | Potency [17] | Potency [18] | outcome [19]

O=[N+]([O-])c1ccc(/C=C/c2ccc([N+](=O)[O-])cc2S(=O)(=O)O)c(S(=O)(=O)O)c1
inactive: Potency [1] | Potency [2] | Potency [3] | Potency [6] | Potency [7] | Potency [8] | Potency [9] | Potency [10] | Potency [12] | Potency [14] | outcome [15] | Potency [16] | Potency [17] | Potency [18] | outcome [19]

CN(C)CCCN
inactive: Potency [1] | Potency [2] | Potency [3] | outcome [4] | Potency [6] | Potency [7] | Potency [8] | Potency [9] | Potency [10] | Potency [11] | Potency [12] | Potency [14] | outcome [15] | Potency [16] | Potency [17] | Potency [18] | outcome [19]

CCCCCCCCCCCCCCO
inactive: Potency [1] | Potency [2] | Potency [3] | outcome [4] | Potency [6] | Potency [7] | Potency [8] | Potency [9] | Potency [10] | Potency [11] | Potency [12] | outcome [13] | Potency [14] | outcome [15] | Potency [16] | Potency [17] | Potency [18] | outcome [19]
